Screening data: PubChem, National Center for Advancing Translational Sciences (NCATS)
An excerpt weighted towards active compounds, which were near 1.3% of everything screened.
VACV mCherry inh – vaccinia inhibition (mCherry reporter) | Vaccinia virus mCherry reporter infection, fluorescence | Potency, µM (titrated, usually from 36.5 µM), for inactives: at the top dose activity change, negative = inhibition, most hits filed as inhibitors | 0.63% of 310,000 active; calls by dose curve; tested in A549 cells; also: % is scaled to controls: 0 for no effect and ±100 for the full control effect; nearly all actives have a fitted effect of over 35% in size
SARS PLP yeast – blocks SARS-CoV papain-like protease in a yeast assay | S. cerevisiae expressing SARS-CoV PLpro, growth rescue | Potency, µM (titrated, usually from 32.9 µM), for the others: at the highest dose activity, positive = growth rescue, actives largely listed as activators | 0.19% of 330,000 active | AID 485353; calls by dose curve; also: 0% is about no effect; nearly all actives have a fitted effect of over 55% in size
AMA1 RON2 block – inhibitors of Plasmodium falciparum AMA1-RON2 interaction; AlphaScreen AMA1-biotinylated RON2 peptide binding; Potency, µM (titrated, usually from 58.2 µM), for inactives: at the highest dose activity change, negative = inhibition, hits mostly inhibitors; 0.2% of 360,000 active; AID 720542;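 also: 0% = vehicle wells and -100% = peptide control; nearly all actives have a fitted effect of over 45% in size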
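AMA1 (3D7) with his tag at 25 nM final met compounds first, then biotinylated RON2 peptide at 25 nM; detection used donor plus acceptor beads, 10 µg/mL apiece, read by AlphaScreen after 30 min at room temperature.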
VACV Venus inh – inhibitors of vaccinia virus (Venus reporter); Vaccinia virus Venus reporter expression, fluorescence; Potency, µM (titrated, usually from 36.5 µM), for the others: at the highest dose activity change, negative = inhibition, actives largely listed as inhibitors; 0.46% of 330,000 active; AID 720580; calls by dose curve; tested in A549 cells; also: % is scaled to controls: 0 for no effect and ±100 for the full control effect; nearly all actives have a fitted effect of over 30% in size
AmpC inh no detg – AmpC beta-lactamase inhibition without detergent. P00811. AmpC nitrocefin hydrolysis, absorbance 480 nm, 0.0001% Triton. Potency, µM (series often up to 57.1 µM), for inactives: at the top dose activity change, negative = inhibition, usual class: inhibitors. 0.52% of 330,000 active;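 also: plate controls were no compound for no effect and no enzyme for full effect; nearly all actives have a fitted effect of over 20% in size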
Target sequence (P00811 whole entry, looked up): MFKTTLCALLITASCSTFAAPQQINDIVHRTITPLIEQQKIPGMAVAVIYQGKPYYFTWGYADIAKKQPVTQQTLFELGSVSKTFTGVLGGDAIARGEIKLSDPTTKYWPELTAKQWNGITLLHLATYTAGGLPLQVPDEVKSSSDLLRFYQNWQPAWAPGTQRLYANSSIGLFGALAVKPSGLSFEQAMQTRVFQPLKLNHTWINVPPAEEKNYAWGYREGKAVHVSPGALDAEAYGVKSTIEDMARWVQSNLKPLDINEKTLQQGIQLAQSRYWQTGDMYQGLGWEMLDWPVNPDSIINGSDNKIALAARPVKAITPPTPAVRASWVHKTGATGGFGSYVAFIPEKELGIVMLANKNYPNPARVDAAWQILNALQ
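20 mM phosphate pH 7.0 + 0.01% (detergent screen) or 0.0001% Triton X-100; 5.3 nM AmpC reagent; cpd preinc 15 min RT; nitrocefin (800 uM stock) to start; A480 q20 s × 4 min; Activity was normalised to no-enzyme and no-compound control wells.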
AmpC detergent – blocks E. coli AmpC beta-lactamase in detergent assay | P00811 | AmpC hydrolysis of nitrocefin, absorbance 480 nm, 0.01% Triton | Potency, µM (titrated, usually from 114 µM), without a hit: top-dose activity change, negative = inhibition, hits mostly inhibitors | 0.041% of 370,000 active;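 also: 0% = no-compound wells and -100% = no-enzyme wells; nearly all actives have a fitted effect of over 25% in size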
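20 mM phosphate pH 7.0 + 0.01% (detergent screen) or 0.0001% Triton X-100; 5.3 nM AmpC reagent; cpd preinc 15 min RT; nitrocefin (800 uM stock) to start; A480 q20 s × 4 min; Activity was normalised to no-enzyme and no-compound control wells.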
* marks the source's active call; other numbers are inactive results; i = inactive; ? = inconclusive; nt = not tested or not shown; [ ] = dose if it differs, or a comment. Unless noted, calls follow the shape of the dose curve; as a rule, active = well fitted curve in the direction sought with a large enough effect; inconclusive = small, poorly fitted or top-dose-only effect, or another doubt; inactive = no such curve, though single readings can be large; an effect the other way counts as inactive or inconclusive. Potency is read from the fitted curve at half-maximal effect.

SMILES | VACV mCherry inh | SARS PLP yeast | AMA1 RON2 block | VACV Venus inh | AmpC inh no detg | AmpC detergent
Oc1ccc(-c2nc3ccccn3c2NCc2ccc3c(c2)OCO3)cc1 | nt | -2.2% | -7.8% | 4.8% | -20.9% | 0.1%
CSC1SCC2C(=O)N(C)C(C(C)C)C(=O)OCC(NC(=O)c3cnc4ccccc4n3)C(=O)NC(C)C(=O)N(C)C1C(=O)N(C)C(C(C)C)C(=O)OCC(NC(=O)c1cnc3ccccc3n1)C(=O)NC(C)C(=O)N2C (stereo not given) | ? | nt | -15.8% | 0.0035µM* | nt | nt
O=C(CCCCn1c(=O)c2ccccc2n(CC(=O)NC2CCCC2)c1=O)NC1CCCC1 | -14.7% | -5.5% | -3.9% | -7.1% | -9.6% | -2.9%
CN(CC(=O)Nc1ccccc1Cl)C(=O)Cn1cnc2ccc(Cl)cc2c1=O | i | 6.2% | -1.3%[11.6 µM] | -16.6% | -11.5% | 2.9%
O=[N+]([O-])c1cc(Br)c(Nc2ccccc2)c([N+](=O)[O-])c1 | nt | -12.9% | 25.1µM* | nt | -17.5% | -7.5%
OC(c1ccc(Cl)cc1)c1ncc(-c2ccc(Oc3ccccc3)cc2)[nH]1 (stereo not given) | 10µM* | nt | 9.2% | ? | nt | nt
CC(C)c1ccc(CNc2ccc3c(c2)ncn3C)cc1 | nt | -2.5% | -17.6% | nt | 21.1% | 3.1%
Cc1ccc(C(=O)N(Cc2cc3cccc(C)c3nc2N2CCC(O)CC2)C2CC2)cc1 | -23.3% | nt | nt | -22.5% | nt | nt
Cc1nc2ccccc2nc1CN1CCOc2ccc(CN3CCc4sccc4C3)cc2C1 | -0.7% | nt | nt | 1.8% | nt | nt
CCC(C)[C@H]1CNCCN1CCc1cc(C(F)(F)F)cc(C(F)(F)F)c1 (stereo not given in full) | ? | 1.5% | 13.8% | 15.8µM* | 152.2% | 4.4%
Cc1ccc(S(=O)(=O)/C(C#N)=C/c2c[nH]c3ccccc23)cc1 | -17.8% | -0.6% | -9.8% | -21.3% | 17.8µM* | -3.8%
COc1ccc(-c2nc3cc(F)ccc3cc2CN(C(=O)c2cccs2)C2CC2)cc1 | i | nt | nt | -10.5% | nt | nt
O=C1C=C(c2c(O)ccc3ccccc23)c2ccccc2C1=O | 10µM* | nt | ? | 11.2µM* | nt | nt
CC(=O)c1ccc(-c2cc(F)cc3c2OC(CNC(=O)c2ccc[n+]([O-])c2)C3)s1 (stereo not given) | -4.2% | nt | nt | 0.0% | nt | nt
CN(C)CCCNC(=O)C[C@H]1C[C@H](C(=O)N2CCCCC2)[C@@]2(CCc3ccccc3)c3[nH]c4ccc(Cl)cc4c3CCN2C1=O | 12.6µM* | -11.5% | 13.7% | 14.1µM* | 157.1% | nt
Cc1ccc(CNc2ncnc3sc(C(=O)N4CCC[C@H]4C(N)=O)c(C)c23)o1 | -7.8% | nt | nt | -1.7% | nt | nt
CCOC(=O)CS(=O)(=O)c1nc(-c2ccccc2)cc(C(F)(F)F)n1 | nt | -56.6% | 6.0% | 10µM* | -2.2% | -6.9%
Cc1ccccc1-n1cc(CNC(=O)CN2Cc3ccccc3OC(C)C2)cn1 (stereo not given) | -5.0% | nt | nt | -0.6% | nt | nt
CC(=O)Nc1ccccc1-c1nc(CNC(=O)c2cc(C)ccc2C)c(C)o1 | -5.0% | nt | nt | 12.0% | nt | nt
